According to publication PMC11995724, “Antibiotic target discovery by integrated phenotypic and activity-based profiling of electrophilic fragments” (Cell chemical biology, 2025):
Hit rate of the full screen: of about 3,200 compounds, about 110 (3.4%) showed an effect of 50% or more. Shown is part of a subset that was picked to be rich in strong results.

Each molecule was assayed on T1, V. cholerae SAD30. Details: relative growth, OD600, LB; 25 µM; inhibitor.
T1 construct: SAD30
Design: species or system S. aureus MSSA476 (TSB) or V. cholerae SAD30 (LB); 384-well bacterial growth screen at 25 uM, OD600 relative to DMSO control

Going from `C#CCN1C(=O)C=CC1=O` [10-F09, 1-(prop-2-yn-1-yl)-2,5-dihydro-1H-pyrrole-2,5-dione] to `O=C1C=CC(=O)N1c1ccccc1F` [10-D17, 1-(2-fluorophenyl)-2,5-dihydro-1H-pyrrole-2,5-dione], the “% of control remaining” value rises from 15.1179% to 26.1835%.

Going from `CC(Cl)C(=O)N1CCN(Cc2ccc3ccccc3n2)CC1` (centres unmarked) [7-A15, 2-chloro-1-{4-[(quinolin-2-yl)methyl]piperazin-1-yl}propan-1-one] to `Cc1nc(C#N)c(N2CCN(C(=O)CCl)CC2)o1` [5-L18, 5-[4-(2-chloroacetyl)piperazin-1-yl]-2-methyl-1,3-oxazole-4-carbonitrile], the “% of control remaining” value rises from 80.0925% to 96.3329%.

Going from `Cc1nc(C)c(C(=O)CCl)o1` [10-N08, 2-chloro-1-(2,4-dimethyl-1,3-oxazol-5-yl)ethan-1-one] to `Cc1noc(C)c1C(=O)CCl` [10-K13, 2-chloro-1-(3,5-dimethyl-1,2-oxazol-4-yl)ethan-1-one], the “% of control remaining” value falls from 41.4572% to 23.0664%.

Compared with `Cc1ccc(C(=O)CCl)o1` [10-A09, 2-chloro-1-(5-methylfuran-2-yl)ethan-1-one], `Cc1coc(C)c1C(=O)CCl` [10-M11, 2-chloro-1-(2,4-dimethylfuran-3-yl)ethan-1-one] is lower in “% of control remaining” value: 117.514% for the first, 109.41% for the second.

Compared with `CC(Cl)C(=O)Nc1c(Cl)cccc1Cl` (centres unmarked) [4-B16, 2-chloro-N-(2,6-dichlorophenyl)propanamide], `Cc1ccc(C(=O)C(C)Cl)cc1C` (centres unmarked) [10-B20, 2-chloro-1-(3,4-dimethylphenyl)propan-1-one] is lower in “% of control remaining” value: 102.653% for the first, 99.2792% for the second.

Compared with `C=CC(=O)NC(=O)NCc1ccccc1` [1-I04, 1-benzyl-3-(prop-2-enoyl)urea], `CCc1ccc(NC(=O)C(C#N)=Cc2cccnc2)cc1` [8-G04, 2-cyano-N-(4-ethylphenyl)-3-(pyridin-3-yl)prop-2-enamide] is lower in “% of control remaining” value: 96.861% for the first, 83.8205% for the second.

First: NS(=O)(=O)c1cccc2cc(NC(=O)CCl)ccc12 [5-K16, 2-chloro-N-(5-sulfamoylnaphthalen-2-yl)acetamide]
Second: O=C(c1ccccc1)c1cc(Cl)ccc1N1C(=O)C=CC1=O [10-M16, 1-(2-benzoyl-4-chlorophenyl)-2,5-dihydro-1H-pyrrole-2,5-dione]
The “% of control remaining” value of the first is higher: 109.11% for the first, 57.9778% for the second.

Compared with `C=CC(=O)N(Cc1c(F)cc(C)cc1Cl)C1CCCOCC1` (centres unmarked) [2-A13, N-[(2-chloro-6-fluoro-4-methylphenyl)methyl]-N-(oxepan-4-yl)prop-2-enamide], `C=CC(=O)N1CCC(C(=O)NCCC2(O)CCCOC2)CC1` (centres unmarked) [2-B04, N-[2-(3-hydroxyoxan-3-yl)ethyl]-1-(prop-2-enoyl)piperidine-4-carboxamide] is higher in “% of control remaining” value: 81.8585% for the first, 101.004% for the second.

Going from `C=CC(=O)N1CCC(C(=O)N2CCN(c3ccnc(C)n3)CC2)CC1` [2-L06, 1-{4-[4-(2-methylpyrimidin-4-yl)piperazine-1-carbonyl]piperidin-1-yl}prop-2-en-1-one] to `C=CC(=O)N1CCC(c2nc(C3CC3)no2)C1` (centres unmarked) [2-E09, 1-[3-(3-cyclopropyl-1,2,4-oxadiazol-5-yl)pyrrolidin-1-yl]prop-2-en-1-one], the “% of control remaining” value rises from 88.9607% to 93.9014%.

First: COc1cccc([C@H]2C[C@H](N(C)C(=O)C(C)Cl)C2)c1 (some centres unmarked) [6-B17, 2-chloro-N-methyl-N-[(1r,3r)-3-(3-methoxyphenyl)cyclobutyl]propanamide]
Second: CN(C(=O)CCl)C1CCN(c2ccccc2F)C1=O (centres unmarked) [5-A18, 2-chloro-N-[1-(2-fluorophenyl)-2-oxopyrrolidin-3-yl]-N-methylacetamide]
The “% of control remaining” value of the first is lower: 89.6388% for the first, 104.066% for the second.

First: Cc1noc(C)c1CN(C)C(=O)CCl [5-G06, 2-chloro-N-[(3,5-dimethyl-1,2-oxazol-4-yl)methyl]-N-methylacetamide]
Second: N#CC(=Cc1cccc(-c2ccncc2)c1)C(=O)NCc1ccco1 [9-B06, 2-cyano-N-[(furan-2-yl)methyl]-3-[3-(pyridin-4-yl)phenyl]prop-2-enamide]
The “% of control remaining” value of the first is higher: 92.4661% for the first, 87.4915% for the second.

`O=C1C=CC(=O)N1c1ccc(F)cc1F` [10-F15, 1-(2,4-difluorophenyl)-2,5-dihydro-1H-pyrrole-2,5-dione] was tested, and the “% of control remaining” value was 26.4952%.
